In PubChem BioAssay AID1745847 (National Center for Advancing Translational Sciences (NCATS), 2022):
Among all 2,100 compounds or so, about 670 (32%) were called active. Another 50% or so got no clear call; they are omitted. Some of the results follow. Values without a mark were called inactive. Calls come from the whole dose curve; as a rule, active = well fitted inhibition curve with a large enough effect; inconclusive = small, poorly fitted or top-dose-only effect; inactive = no such curve, though single readings can be large or run the other way.

Test: CMV-Luciferase Counterscreen for Inhibitors of ATXN expression; note: nearly all actives have a fitted effect of over 55% in size
Conditions: HEK-293 CMV-luciferase reporter, luminescence, 24 h; series mostly up to 57.5 µM
% is set by controls: 0 for no effect and ±100 for the full control effect; potency is the fitted concentration of half-maximal effect.

SMILES	Potency	activity change, negative = inhibition
Cc1cc(C(=O)CN2C(=O)c3ccccc3S2(=O)=O)c(C)n1C(C)C	0.562 µM (active)	
CCCCOc1ccc(C(=O)NNC(=S)NC(=O)CC)cc1	2.51 µM (active)	
CCn1c2ccccc2c2cc(NC(=O)COC(=O)c3cc(S(=O)(=O)N4CCCCC4)ccc3Cl)ccc21		4.24% [at 11.4 µM]
CCc1ccc(CNC(=O)c2cc3c(C)nc4ccccc4c3o2)cc1	10 µM (active)	
Nc1ccc2c(c1)OC1(CCCC1)O2		-27.3% [at 11.4 µM]
Cc1ccc(NC(=O)CSc2ccc(Br)cc2)cc1S(=O)(=O)N1CCOCC1	22.4 µM (active)	
CC[C@@]1(O)C(=O)OCc2c1cc1n(c2=O)Cc2cc3c(CN(C)C)c(O)ccc3nc2-1	11.2 µM (active)	
CN(/N=C/c1cc(Br)cc(Br)c1O)c1cccc(C(F)(F)F)n1	11.2 µM (active)	
COc1ccc(OC)c(C(=O)/C=C/c2ccccc2C(F)(F)F)c1		-8.72% [at 11.4 µM]
CN1CCN(c2nc(-c3ccccn3)nc3ccccc23)CC1	inactive	
CCCCC(=O)NC(c1ccccc1OC)c1ccc2cccnc2c1O (centres undefined)	2.82 µM (active)	
COc1cc(C)c(C(=O)CC(=O)c2c(C)cc(OC)cc2C)c(C)c1		-13.8% [at 11.4 µM]
CN(C)C(=O)c1cccc(-c2cnc3c(NC=O)cc(-c4ccc(F)cc4)cn23)c1		49.3% [at 11.4 µM]
Cc1ccc(SC2=C(Sc3ccc(C)cc3)C(=O)c3ccccc3C2=O)cc1	inactive	
Cc1nnc(SC(C)C(=O)Nc2ccc(Cl)cn2)n1Cc1ccccc1 (centres undefined)	inactive	
OC(c1ccccc1)(c1nc(-c2cc3ccccc3o2)cs1)C(F)(F)F (centres undefined)	inactive	
Oc1ccc(Cl)c2cccnc12	inactive	
O=C(N/N=C/c1cc(Br)ccc1O)c1ccncc1	1 µM (active)	
COc1cccc(C=NNC(=O)c2ccncc2)c1O	15.8 µM (active)	
C=CCc1cccc(/C=N/NC(=O)CCCNc2ccc(C)cc2)c1O	15.8 µM (active)	
COc1cccc(C(=O)Nc2nc(-c3ccc(S(=O)(=O)N4CCOCC4)cc3)cs2)c1	2.82 µM (active)	
CC(=NNC(=O)c1ccncc1)c1ccc(O)cc1O	11.2 µM (active)	
COc1ccc2oc(/C=C/N(C)C)c(C(=O)c3ccc(Cl)cc3)c2c1	12.6 µM (active)	

SMILES	Potency	activity change, negative = inhibition
CC(C)(C)c1ccc(OCCn2nc(C(=O)O)c3ccccc3c2=O)cc1	inactive	
O=C(N/N=C\c1c(O)ccc2ccccc12)c1ccc(Cn2cccn2)o1	0.891 µM (active)	
CCCC(=O)NC(c1ccccc1)c1ccc2cccnc2c1O (centres undefined)	2.24 µM (active)	
COc1ccc(Nc2oc(COc3ccccc3OC)nc2C#N)cc1	3.55 µM (active)	
COc1ccccc1-c1ccc2c(c1)C(C)(Cc1cccc(F)c1)C(=O)N2 (centres undefined)	28.2 µM (active)	
Oc1c(C(Nc2ccccn2)c2ccccn2)ccc2cccnc12 (centres undefined)	2.82 µM (active)	
Cc1ccccc1NC(=O)Nc1nc(C(N)C2CCCCC2)cs1 (centres undefined)	inactive	
CCCC[C@@H](CNC)NC[C@H](NCCCCC1CCCCC1)C(C)C	35.5 µM (active)	
COC(=O)c1ccc(C(=O)Nc2cc(Cl)ccc2Cl)cc1NC(=O)c1ccc(N(C)C)cc1		-1.02% [at 11.4 µM]
Cc1ccc(-c2noc(CCCC(=O)NC3CCCC3)n2)cc1	7.08 µM (active)	
CC1(C)C(C=C(Cl)Cl)C1C(=O)Nc1ccc([N+](=O)[O-])cc1 (centres undefined)	20 µM (active)	
CN(Cc1ccccc1)C1=CC(=[N+]2CCCC2)CC(C)(C)C1	0.447 µM (active)	
CC[C@H]1CN2CCc3cc(OC)c(OC)cc3[C@@H]2C[C@@H]1C[C@H]1NCCc2cc(OC)c(OC)cc21	0.0794 µM (active)	
CCCCCCn1c2c(c(=N)c3c1CCC3)CCC2	2.51 µM (active)	
CCCCn1c(=N)n(CCOc2ccc(C)cc2)c2ccccc21	10 µM (active)	
COCCCn1c(-c2ccc(S(=O)(=O)N3CCOCC3)cc2)csc1=Nc1ccccc1	3.98 µM (active)	
CC(C)N(C(=O)N1CCN(c2ccnc3cc(Cl)ccc23)CC1)C(C)C	12.6 µM (active)	
CC(=O)c1cccc(-c2csc3ncnc(Sc4nnnn4C)c23)c1	8.91 µM (active)	
NS(=O)(=O)c1ccc(CCNC(=O)COC(=O)/C=C/c2cc(Br)ccc2F)cc1		-4.52% [at 11.4 µM]
C[C@@H]1CN([C@H](C)CO)S(=O)(=O)c2ccc(-c3ccc(C#N)cc3)cc2O[C@H]1CN(C)C(=O)Nc1cc(F)ccc1F	12.6 µM (active)	
COc1cccc(C(=O)c2sc(NC(C)C)nc2N)c1		267% [at 11.4 µM]
CS(=O)(=O)Nc1cccc(NC(=O)c2cccc3c(-c4cccc(C(N)=O)c4)coc23)c1	inactive	
O=C(N/N=C/c1cc([N+](=O)[O-])ccc1O)c1cc(-c2ccccc2)nc2ccccc12	1.78 µM (active)	

SMILES	Potency	activity change, negative = inhibition
Oc1c(CN2CCCCC2)ccc2cccnc12	12.6 µM (active)	
CC(=O)NC(c1cccs1)c1cc([N+](=O)[O-])c2cccnc2c1O (centres undefined)	10 µM (active)	
CCN(CC)c1ccc(/C=N/NC(=O)Cc2cccs2)c(O)c1	2.82 µM (active)	
Cc1ccc(S(=O)(=O)N(Cc2ccccc2)c2ccccc2C(=O)NCc2ccco2)cc1	22.4 µM (active)	
CN(C)c1ccc(NC(=O)Nc2nc(C(N)C3CCCCC3)cs2)cc1 (centres undefined)	inactive	
CN(C)c1ccccc1-c1cc(NC=O)c2ncc(-c3cccc(C(F)(F)F)c3)n2c1		-12.7% [at 11.4 µM]
CCCCC(=O)NC(c1ccc(Cl)cc1Cl)c1ccc2cccnc2c1O (centres undefined)	0.794 µM (active)	
CCOC(=O)N1CCN(c2ncnc3c2[nH]c2ccc(F)cc23)CC1	3.55 µM (active)	
COc1cc(OC)cc(-c2cc3nc(C)c(CCC(=O)NCc4ccccc4)c(C)n3n2)c1	11.2 µM (active)	
NNc1ncnc2scc(-c3ccc(Cl)cc3)c12	25.1 µM (active)	
O=C(/C=C/c1ccccc1Cl)c1ccccc(=O)c1O	inactive	
O=C(NC(=S)NCc1nc2ccccc2[nH]1)c1ccc(F)cc1		290% [at 11.4 µM]
Cc1cc(NC(c2cccnc2)c2ccc3cccnc3c2O)no1 (centres undefined)	3.98 µM (active)	
CC(C)=C1SC(N2CCN(c3ccc(C)c(Cl)c3)CC2)=NC1=O		103% [at 11.4 µM]
COc1ccccc1/C=C\C(=O)NCC(=O)N/N=C/c1cccc(OC)c1O	12.6 µM (active)	
CCc1nc(N)nc(N)c1-c1ccc(N(C)Cc2ccccc2)c([N+](=O)[O-])c1	0.501 µM (active)	
CN(C)c1ccc2c(c1)OC(N)=C(C#N)C2c1cccc(F)c1 (centres undefined)	inactive	
Clc1ccc(-c2cc(C3CCNCC3)[nH]n2)c(Cl)c1	inactive	
CC(NC(=O)Nc1cccc([N+](=O)[O-])c1)(C(F)(F)F)C(F)(F)F	17.8 µM (active)	
Cc1ccc(/C=C2\SC(=S)N(CCCC(=O)Nc3ccc(O)cc3)C2=O)cc1	3.16 µM (active)	
CCc1ccc(NC(=O)COc2ccc(/C=C(/C#N)c3nc4ccccc4[nH]3)cc2OC)cc1	3.55 µM (active)	
Cc1[nH]c(-c2ccc(F)cc2)cc1C(=O)N1CCN(c2ccc(Cl)cc2)CC1	22.4 µM (active)	
C=CCn1c(COc2ccccc2)nnc1SCC(=O)N/N=C/c1cc(Cl)ccc1O	inactive	

SMILES	Potency	activity change, negative = inhibition
NC(Cc1ccc(Cl)cc1)c1csc(Nc2cc(NCCCO)ncn2)n1 (centres undefined)	inactive	
COC(=O)c1ccc(N2CCOCC2)c(NC(=O)Nc2cccc(OC)c2)c1		2.86% [at 11.4 µM]
O=C(N/N=C/c1cc(Br)cc(Br)c1O)c1ccncc1	3.98 µM (active)	
O=C(Nc1nc(-c2ccc(F)c(F)c2)cs1)Nc1ccc(F)cc1F		6.09% [at 11.4 µM]
O=c1cc(-c2ccccc2Cl)oc2c([N+](=O)[O-])c(O)cc(O)c12	1.26 µM (active)	
O=C(Cc1coc2cc3c(cc12)CCC3)OCC(=O)N1CCCC1=O	15.8 µM (active)	
Cc1ccc(C)c(OCCCC(=O)Nc2nccs2)c1	inactive	
Cn1c(=O)c2c(nc(CN3CCN(Cc4ccccc4)CC3)n2Cc2ccc(Cl)cc2)n(C)c1=O	17.8 µM (active)	
CN(C)CCNC(=O)c1cccc2nc3cccc(F)c3nc12	10 µM (active)	
O=C(Nc1cnn(C23CC4CC(CC(C4)C2)C3)c1)c1cnn2c(C(F)(F)F)cc(-c3ccco3)nc12	15.8 µM (active)	
CC(C)c1ccc2c(c1)C(N1CCNCC1)Cc1ccc(F)cc1S2 (centres undefined)	35.5 µM (active)	
C(=N\NC(=Nc1ccccc1)c1ccccn1)/c1ccccn1	inactive	
CC(C)CCn1c(N)c(S(=O)(=O)c2cccs2)c2nc3ccccc3nc21	3.16 µM (active)	
Cc1cccn2c(=O)c3cc(C(=O)NCCc4ccccc4)c(=N)n(CCCn4ccnc4)c3nc12	inactive	
CCN(CC)c1ccc(/C=N/NC(=O)CCC(=O)NCc2ccccc2)c(O)c1	3.16 µM (active)	
Cc1nc(N=C(N)N)nc2c(C)cccc12	inactive	
CCC(=O)NC(c1ccc(C)cc1)c1cc([N+](=O)[O-])c2cccnc2c1O (centres undefined)	7.08 µM (active)	
COc1cccc(CNc2nc3cc(-c4ccc(C(=O)N5CCN(C)CC5)cc4)sc3c(=O)n2C)c1	12.6 µM (active)	
CCN(CC)c1nc(-c2ccccn2)nc(-c2ccccc2)c1C#N	7.08 µM (active)	
Cn1nnnc1Sc1ncnc2scc(-c3cccc(S(C)(=O)=O)c3)c12	14.1 µM (active)	
